Measured values reported in PubChem BioAssay (NCI).
This is part of a sample that, as a whole, favours compounds with a hit. Of some 83,000 tested, about 20% had one in any assay.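 Plates (96-well) were seeded with cells, treated with compound at one concentration, and incubated for 48 hours before percent growth was determined.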 Unmarked numbers belong to inactive results. The source made the active and inactive calls. Rule for the calls: active = growth percent below 10; inactive = the rest.

What was measured:
Test in all cases: NCI-60 one-dose screen, 48 h (100 = growth as untreated, 0 = no growth, -100 = all killed)
Conditions in all cases: 10 µM unless noted
HCT-15 colon = system: HCT-15 colon
HT29 colon = system: HT29 colon
SNB-75 CNS = system: SNB-75 CNS
SNB-19 CNS = system: SNB-19 CNS
U251 CNS = system: U251 CNS
PC-3 prostate = system: PC-3 prostate
SK-MEL-5 melanoma = system: SK-MEL-5 melanoma
UACC-62 melanoma = system: UACC-62 melanoma
LOX IMVI melanoma = system: LOX IMVI melanoma
SK-MEL-28 melanoma = system: SK-MEL-28 melanoma

SMILES	growth (HCT-15 colon)	growth (HT29 colon)	growth (SNB-75 CNS)	growth (SNB-19 CNS)	growth (U251 CNS)	growth (PC-3 prostate)	growth (SK-MEL-5 melanoma)	growth (UACC-62 melanoma)	growth (LOX IMVI melanoma)	growth (SK-MEL-28 melanoma)
CC[C@@]12CC(C(=O)OC)=C3Nc4cc5c(cc4[C@@]34CCN(C[C@H]3O[C@H]31)[C@@H]24)[C@@H]1[C@H](O5)[C@@H](O)[C@@]2(CC)CC(C(=O)OC)=C3Nc4cc(O)ccc4[C@@]34CCN1[C@@H]24	-51.6% (active)	-14% (active)	-34.4% (active)	-43.8% (active)	-57.5% (active)	15.9%	-90.2% (active)	-57.8% (active)	-84.4% (active)	-47.3% (active)
Clc1ccc2c(NCCNC34CC5CC(CC(C5)C3)C4)ccnc2c1	-82% (active)	-50.8% (active)	-74.9% (active)	-54.2% (active)	-61.8% (active)	-5.27% (active)	-96% (active)	-89.9% (active)	-91.5% (active)	-93.5% (active)
COc1cc(/C=N/NC(=O)c2ccc(OCc3nc4ccc(Cl)cc4[nH]3)cc2)cc(OC)c1OC	37.4%	21.4%	123%	55.5%	52.8%	35.5%	-19.9% (active)	16.7%	26%	32.4%
FC(F)(F)c1cc2c(Cl)ncnc2n1CCN1CCOCC1	2.39% (active)	81.2%	53.5%	43.4%	78.5%	88.2%	88.2%	64.7%	-12.7% (active)	74.1%
CCCCNC(=S)Nc1ccc(OCc2nc3ccc(Cl)cc3[nH]2)cc1	14.5%	28.4%	26.4%	53%	23.7%	35.4%	42.5%	29.9%	-29.8% (active)	45.5%
COC(=O)c1c(C(=O)OC)c2c3ccccc3c3ccccc3n2c1C(=O)C(C)(C)C	46.6%	71.9%	83.5%	96.2%	85.3%	35.3%	46.8%	50.1%	81.4%	92.5%
Cc1ccc2nc(COc3ccc(C(=O)NNC(=O)Nc4ccc(Cl)c(C(F)(F)F)c4)cc3)[nH]c2c1	97.2%	75.9%	94.1%	24.9%	-1.34% (active)	18.1%	35.3%	40.1%	69.1%	-35.4% (active)
N#Cc1c(-c2ccc(F)cc2)nc(SCc2ccccc2)nc1N1CCNCC1	-87.9% (active)	-70.7% (active)	-93% (active)	-81.4% (active)	-95.8% (active)	-51.6% (active)	-100% (active)	-97.3% (active)	-93.6% (active)	-96.3% (active)
O=C(c1ccc(Cl)cc1)C1[C@H](c2ccccc2Cl)[C@@H](c2ccccc2)NC12C(=O)Nc1ccc(Cl)cc12 (stereo not given in full)	-81% (active)	-81.6% (active)	-16.4% (active)	-28.4% (active)	-73.3% (active)	-24.8% (active)	-98.1% (active)	-59.9% (active)	-100% (active)	-80.1% (active)
COc1ccc(SC2c3cc(OC)ccc3Oc3nc(N)c(C#N)c(N)c32)cc1 (stereo not given)	80.5%	97.4%	49.6%	71.7%	65.3%	42.4%	60.4%	65.5%	5.16% (active)	111%
OC1CCC(Cn2c(C(F)(F)F)cc3c(Cl)ncnc32)CC1 (stereo not given)	-14.2% (active)	49.9%	-71.6% (active)	-88.6% (active)	11.6%	23.5%	-83.6% (active)	-53.5% (active)	-98.4% (active)	20.2%
CCOc1ccccc1[C@H]1C(C(=O)c2ccc(Cl)cc2)C2(N[C@@H]1c1ccccc1)C(=O)Nc1ccccc12 (stereo not given in full)	7.49% (active)	-0.161% (active)	46.9%	27%	29.9%	7.19% (active)	-90.7% (active)	-4.32% (active)	-48.1% (active)	40.8%
